Data as given in the supplement of paper PMC9337992.
± gives the standard deviation of the averaged measurements.

tested on: MDAMB231; assay: cell proliferation (confluence) relative to DMSO control; higher = less growth inhibition; settings: 5 uM; 6 d
Procedure: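 Epigenetic chemical probe screen: 15 TNBC cell lines, 500 cells per well in 384-well plates, treated with 5 uM of each of 36 SGC probes for 6 d. Confluency was imaged by IncuCyte ZOOM and normalised to DMSO control wells. Four replicate wells per compound.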

| Compound | cell proliferation |
| --- | --- |
| CNCCN1CCC(OCc2ccccc2)CC1 | 82 ± 5.4% |
| CCOC(=O)CCNc1cc(N2CCc3ccccc3CC2)nc(-c2cccnc2)n1 | 98.88 ± 0.33% |
| CCn1cc(-c2cccc(C(F)(F)F)c2)c2sc(C(=N)NC3CCS(=O)(=O)CC3)cc2c1=O | 89.7 ± 4% |
| COc1ccccc1S(=O)(=O)Nc1ccc2c(c1)CN(C)C(=O)N2 | 67.9 ± 8.3% |
| COc1cc2c(cc1OCCCN1CCCC1)N=C(N)C21CCC1 | 96 ± 1.6% |
| CCCOc1ccn2c(C(C)=O)cc(-c3ccccc3S(C)(=O)=O)c2c1 | 96.7 ± 2.7% |
| O=C(NCC(=O)N1CCCC1)Nc1ccc2cnccc2c1 | 81.5 ± 7.2% |
| Cn1cc(CCn2cnc(-c3cnn(C)c3)c2-c2ccc(C#N)cc2)cn1 | 96.4 ± 3.1% |
| CCCc1cc(C)[nH]c(=O)c1CNC(=O)c1cc(-c2ccc(N3CCN(C(C)C)CC3)nc2)cc2c1cnn2C(C)C | 57.1 ± 6.4% |
| O=C(NC[C@H](O)CN1CCc2ccccc2C1)c1ccnc(NC2CCC2)c1 | 45 ± 5.1% |
| CC(C)N(CCCNC(=O)Nc1ccc(C(C)(C)C)cc1)C[C@H]1O[C@@H](n2cc(Br)c3c(N)ncnc32)[C@H](O)[C@@H]1O | 99.63 ± 0.16% |
| CCCc1cc(C)[nH]c(=O)c1CNC(=O)c1cc(-c2ccnc(N3CCN(C)CC3)c2)cc2c1cnn2C(C)C | 99.683 ± 0.051% |
| CCN(C(=O)CO)[C@H]1CN(/C(=N\C#N)Nc2cccc(OC(F)F)c2)N=C1c1ccc(Cl)c(Cl)c1 | 98.31 ± 0.72% |
| CC(C)Oc1ccc(-c2c[nH]cc2CN(C)CCO)cc1 | 86.1 ± 7.1% |
| O=C([C@@H](Cc1cccc(C(F)(F)F)c1)NS(=O)(=O)c1cc(F)c2c(c1)CCNC2)N1CCCC1 | 87 ± 14% |
| O=C(c1ccc(C(=O)N2CCC(N3CCCC3)CC2)c(Nc2ccccc2)c1)N1CCC(N2CCCC2)CC1 | 99.13 ± 0.17% |

| Compound | cell proliferation |
| --- | --- |
| Clc1cc2c(NC3CCCC3)nnc(-c3ccncc3)c2cc1Cl | 98.72 ± 0.35% |
| Cc1nnc2c3ccccc3c(N[C@@H](C)[C@H](c3ccccc3)N(C)C)nn12 [L-moses] | 88.6 ± 8.2% |
| Cc1cc(=O)n(C)c2cc(N3C(=O)CC[C@H](NS(=O)(=O)CC(C)C)[C@H]3c3ccc(Cl)cc3)ccc12 | 95.9 ± 3.5% |
| COc1ccc(CCc2nc3cc(-c4c(C)noc4C)ccc3n2C[C@H](C)N2CCOCC2)cc1Cl | 90.9 ± 1.5% |
| CCOC(=O)CCNc1cc(N2CCc3ccccc3CC2)nc(-c2ccccn2)n1 | 31.7 ± 7.8% |
| COc1ccccc1C(=O)Nc1cc2c(cc1N1CCCC1)n(C)c(=O)n2C | 91.8 ± 5.7% |
| O=C(/C=C/N1C[C@H]2C[C@@H]1CN2c1ccccn1)c1ccccc1O | 99.17 ± 0.39% |
| CCCc1cc(C)n(C)c(=O)c1CN(C)C(=O)c1cc(-c2ccc(N3CCN(C(C)C)CC3)nc2)cc2c1cnn2C(C)C | 99.29 ± 0.32% |
| CCC(=O)N1CCOc2c(cc(-c3ccc(OC)c(OC)c3)cc2OC[C@H]2CCCN(C)C2)C1 | 79.2 ± 5.1% |
| CC(C)Oc1ccc(-c2c[nH]cc2CN(C)CCN)cc1 | 46.8 ± 5.9% |
| COc1c(C)cc(NC(=O)c2nn(Cc3ccc(F)cc3)c3c2CN(C(=O)c2ccc[nH]2)C[C@]3(C)C(N)=O)cc1C | 95.7 ± 2.2% |
| COc1cc(-c2cn(C)c(=O)c3cnccc23)c(OC)cc1CN(C)C | 96.6 ± 1.5% |
| CN(C)[C@H]1CN(C2CCc3cccc(F)c32)C[C@@H]1c1ccc(N2CCN(S(C)(=O)=O)CC2)cc1 (some centres not stated) | 99.19 ± 0.27% |
| COc1cc(C#N)ccc1S(=O)(=O)Nc1ccc2c(c1)cc(C)c(=O)n2C | 95.9 ± 4.5% |
| CC[C@H](C)n1cc(C)c2c(C(=O)NCc3c(C)cc(C)[nH]c3=O)cc(-c3ccc(N4CCNCC4)nc3)cc21 | 98.5 ± 1.6% |
| COc1cc2c(NC3CCN(C(C)C)CC3)nc(C3CCCCC3)nc2cc1OCCCN1CCCC1 | 99.05 ± 0.52% |
